# Measurements taken from PubChem BioAssay (Tox21).
# Records with an inconclusive call do not appear. A call without a number means that no potency is given here. Activity calls are given as the source filed them. Calls come from the whole dose curve; as a rule, active = well fitted inhibition curve with a large enough effect in the repeat runs; inconclusive = weak or mixed curves, or effect the other way; inactive = no such curve, though single readings can be large or run the other way.
# Assay: qHTS assay to identify small molecule antagonists of the retinoic acid receptor (RAR) signaling pathway (AID 1159552; note: nearly all actives have a fitted effect of over 50% in size)
# Settings: C3RL4 RARE luciferase reporter, retinol-stimulated, 6 h; series mostly up to 92.4 µM
# Text: National Center for Advancing Translational Sciences [NCATS]
# NIH Chemical Genomics Center [NCGC]
# U.S. Environmental Protection Agency [EPA]
# National Institutes of Environmental Health Sciences [NIEHS]
# National Toxicology Program [NTP]
# U.S. Food and Drug Administration [FDA]
# All-trans Retinoic acid (atRA) is the potent natural metabolite of retinol and plays an important role in normal embryonic development and maintenance of cellular phenotype in adult animals. atRA is the activating ligand for the retinoic acid receptors (RARs) which form heterodimers with retinoid X receptors (RXRs) on the retinoic acid response element (RARE). Through activation of the RAR/RXRs nuclear receptors, atRA regulates the transcription of a large number of protein-coding genes and regulatory RNAs. Intracellular levels of atRA are controlled by the retinol signaling pathway (RSP) that regulates the biosynthesis and catabolism of atRA to maintain physiological levels. Chemicals that interfere with the RSP can cause abnormal intracellular levels of atRA and therefore are potential developmental toxicants. To assess compounds for the potential adverse effect on embryonic development through interfering with retinol signaling, a cell-based RARE luciferase reporter gene assay was used. C3RL4 cell line (OARSA/CFSAN/FDA, Laurel, MD) was used to screen Tox21 10K compound library for identifying inhibitors of the RSP.
# Tox21 Assay Protocol Summary:
# C3RL4 cells were seeded at 1,000/well in 4 uL of assay medium into white solid 1,536-well tissue culture plates (Greiner Bio-One North America Inc. Monroe, NC) using a Multidrop Combi (Thermo Scientific, Waltham, MA) dispenser. After incubation at 37 C and 5% CO2 for an overnight, 23 nL of compounds dissolved in DMSO, positive control or DMSO only were transferred by a Pintool station (Kalypsys, San Diego, CA). One ul of 1 uM (final concentration) of Retinol was added right after the compound addition by using a Flying Reagent Dispenser (FRD) (Aurora Discovery, San Diego, CA). After 6 hr incubation at 37 C and 5% CO2, 5 uL of Amplite Luciferase reagent (AAT Bioquest Inc. Sunnyvale, CA) was added to each assay plate using an FRD. Luminescence was quantified on a ViewLux plate reader (PerkinElmer, Waltham, MA) after 30 min incubation at room temperature.
# Potency is the fitted concentration of half-maximal effect.
row,Structure (SMILES),Potency
1,Cc1c2ccccc2c(C)c2c1ccc1ccccc12,inactive
2,CC[C@H](C)COC(=O)/C=C/c1ccc(N=Cc2ccc(OC)cc2)cc1,inactive
3,CCCNCCC,inactive
4,CCOC(=O)c1ccc(C2CCC(NC[C@H](O)COc3ccc(O)c(NS(C)(=O)=O)c3)CC2)cc1 (stereo not given in full),56.4 µM (active)
5,Cc1cc(-c2ccc(N=Nc3cc(S(=O)(=O)O)c4ccccc4c3N)c(C)c2)ccc1N=Nc1cc(S(=O)(=O)O)c2ccccc2c1N,inactive
6,CCCc1ccc(OCC(=O)N2CCN(C(=O)COc3ccc(CCC)cc3OC)CC2)c(OC)c1,inactive
7,C=CC(=O)OCCOC(=O)C=C,inactive
8,O=C(O)c1cc(=O)c2ccccc2o1,inactive
9,Cc1cccc(C(=O)O)c1O,inactive
10,CCCCCCCC,inactive
11,Cc1ccc(N/N=c2\c(=O)cc/c(=N\Nc3ccc(S(=O)(=O)O)cc3)c2=O)c(C)c1,inactive
12,OCC(F)(F)F,inactive
13,CCC(CC)C(C)CCOC(C)=O (stereo not given),inactive
14,Cc1nc2n(c(=O)c1CCN1CCC(c3noc4cc(F)ccc34)CC1)CCCC2,inactive
15,CC(C)=CCNc1ncnc2c1ncn2[C@@H]1O[C@H](CO)[C@@H](O)[C@H]1O,23.7 µM (active)
16,COc1c(C)c2c(c(O)c1C/C=C(\C)CCC(=O)OCCN1CCOCC1)C(=O)OC2,inactive
17,CCO[Si](OCC)(OCC)OCC,inactive
18,CCCCCCC1CCCC(=O)O1 (stereo not given),inactive
19,COc1cc(C)ccc1O,inactive
20,CCCCCCCCCCCC(=O)OCC(C)OC(=O)CCCCC(=O)O (stereo not given),inactive

row,Structure (SMILES),Potency
1,O=c1[nH]c(=O)n([C@H]2C[C@H](O)[C@@H](CO)O2)cc1F,inactive
2,COc1ccc2c(c1)c(CC(=O)OC/C=C(\C)CC/C=C(\C)CCC=C(C)C)c(C)n2C(=O)c1ccc(Cl)cc1,inactive
3,O[C@@H]([C@H](O)[C@H](O)CBr)[C@H](O)CBr,inactive
4,Cc1ccc(C(=O)O)cc1,inactive
5,CC(C)(C)NSc1nc2ccccc2s1,inactive
6,CC(C)CCCCCOC(=O)CCS,inactive
7,C=C(CC)C(=O)c1ccc(OCC(=O)O)c(Cl)c1Cl,48.2 µM (active)
8,CCC(=O)OC(=O)CC,inactive
9,CCC(C)[O-].CCC(C)[O-].CCOC(=O)/C=C(/C)[O-].[Al+3],inactive
10,CCCCCCOC(=O)C(C)CC (stereo not given),inactive
11,CC1(C)CC(O)CC(C)(C)N1,inactive
12,O=C1NC(=O)[C@@H]2CC=CC[C@H]12,inactive
13,O=c1oc2cc(O)ccc2c2oc3cc(O)ccc3c12,inactive
14,Cc1c(C)c2c(c(C)c1OC(=O)c1cccnc1)CC[C@@](C)(CCC[C@H](C)CCC[C@H](C)CCCC(C)C)O2,inactive
15,C/C=C/C=C/COC(=O)C(C)C,27.3 µM (active)
16,CCN1C(=O)c2ccccc2C1Nc1ccc(OCCN2CCCCC2)cc1 (stereo not given),inactive
17,C#C[C@]1(O)CC[C@H]2[C@@H]3[C@H](C)CC4=C(CCC(=O)C4)[C@H]3CC[C@@]21C,29.8 µM (active)
18,Cc1cc(C)c(/C=C2\C(=O)Nc3ccccc32)[nH]1,inactive
19,O=[N+]([O-])c1ccc(O)cc1C(F)(F)F,inactive
20,Cc1ccc(C(C)C)cc2c(C)ccc1-2,inactive
